The whole screen tested about 5,500 compounds, of which about 2,000 (36%) were called active. Another 18% or so got no clear call; they are omitted. Rule as the data show it: active = normalized growth mostly below about 0.91 (no sharp cut-off); inconclusive = no clear call, values can overlap the other calls; inactive = mostly above about 0.92. The list shows a part of the results.
Assay: chemical genetic growth profiling, strain panel (AID 1159580);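 also: tested at 20 µM; growth read once vehicle control cultures reached saturation at 30 °C; 1 = growth at the plate median or of vehicle wells; lower values mean less growth of the strain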
Conditions: growth OD
[1] = S. cerevisiae deletion strains, locus YAR019C, strain CDC15, active compounds read low
[2] = S. cerevisiae deletion strains, locus YBL105C, strain PKC1, active compounds read low
[3] = S. cerevisiae deletion strains, locus YBR135W, strain CKS1, active compounds read low
[4] = S. cerevisiae deletion strains, locus YBR136W, strain MEC1, active compounds read low
[5] = S. cerevisiae deletion strains, locus YBR160W, strain CDC28, active compounds read low
[6] = S. cerevisiae deletion strains, locus YDL017W, strain CDC7, active compounds read low
[7] = S. cerevisiae deletion strains, locus YDL028C, strain MPS1, active compounds read low
[8] = S. cerevisiae deletion strains, locus YDL101C, strain DUN1, active compounds read low
[9] = S. cerevisiae deletion strains, locus YDL108W, strain KIN28, active compounds read low
[10] = S. cerevisiae deletion strains, locus YDL132W, strain cdc53, active compounds read low
[11] = S. cerevisiae deletion strains, locus YDL214C, strain PRR2, active compounds read low
[12] = S. cerevisiae deletion strains, locus YDR052C, strain DBF4, active compounds read low
[13] = S. cerevisiae deletion strains, locus YDR054C, strain cdc34, active compounds read low
[14] = S. cerevisiae deletion strains, locus YDR226W, strain ADK1, active compounds read low
[15] = S. cerevisiae deletion strains, locus YDR477W, strain SNF1, active compounds read low
[16] = S. cerevisiae deletion strains, locus YER123W, strain YCK3, active compounds read low
[17] = S. cerevisiae deletion strains, locus YER133W, strain GLC7, active compounds read low
[18] = S. cerevisiae deletion strains, locus YFL009W, strain cdc4, active compounds read low
[19] = S. cerevisiae deletion strains, locus YFL029C, strain CAK1, active compounds read low
[20] = S. cerevisiae deletion strains, locus YFR003C, strain YPI1, active compounds read low
[21] = S. cerevisiae deletion strains, locus YFR019W, strain FAB1, active compounds read low
[22] = S. cerevisiae deletion strains, locus YFR028C, strain CDC14, active compounds read low
[23] = S. cerevisiae deletion strains, locus YGR040W, strain KSS1, active compounds read low
[24] = S. cerevisiae deletion strains, locus YGR052W, strain FMP48, active compounds read low
[25] = S. cerevisiae deletion strains, locus YGR092W, strain DBF2, active compounds read low
[26] = S. cerevisiae deletion strains, locus YHR030C, strain SLT2, active compounds read low
[27] = S. cerevisiae deletion strains, locus YHR079C, strain IRE1, active compounds read low
[28] = S. cerevisiae deletion strains, locus YHR082C, strain KSP1, active compounds read low
[29] = S. cerevisiae deletion strains, locus YHR205W, strain SCH9, active compounds read low
[30] = S. cerevisiae deletion strains, locus YIL147C, strain SLN1, active compounds read low
[31] = S. cerevisiae deletion strains, locus YJL095W, strain BCK1, active compounds read low
[32] = S. cerevisiae deletion strains, locus YJL128C, strain PBS2, active compounds read low
[33] = S. cerevisiae deletion strains, locus YJL157C, strain FAR1, active compounds read low
[34] = S. cerevisiae deletion strains, locus YJR016C, strain ILV3, active compounds read low
[35] = S. cerevisiae deletion strains, locus YJR066W, strain TOR1 (second series), active compounds read low
[36] = S. cerevisiae deletion strains, locus YJR066W, strain TOR1, active compounds read low
[37] = S. cerevisiae deletion strains, locus YKL048C, strain ELM1, active compounds read low
[38] = S. cerevisiae deletion strains, locus YKL067W, strain YNK1, active compounds read low
[39] = S. cerevisiae deletion strains, locus YKL101W, strain HSL1, active compounds read low
[40] = S. cerevisiae deletion strains, locus YKL193C, strain SDS22, active compounds read low
[41] = S. cerevisiae deletion strains, locus YKL203C, strain TOR2, active compounds read low
[42] = S. cerevisiae deletion strains, locus YLR113W, strain HOG1, active compounds read low
[43] = S. cerevisiae deletion strains, locus YLR133W, strain CKI1, active compounds read low
[44] = S. cerevisiae deletion strains, locus YLR403W, strain SFP1, active compounds read low
[45] = S. cerevisiae deletion strains, locus YML070W, strain DAK1, active compounds read low
[46] = S. cerevisiae deletion strains, locus YMR001C, strain CDC5, active compounds read low
[47] = S. cerevisiae deletion strains, locus YMR205C, strain PFK2 (second series), active compounds read low
[48] = S. cerevisiae deletion strains, locus YMR277W, strain FCP1, active compounds read low
[49] = S. cerevisiae deletion strains, locus YNL006W, strain LST8, active compounds read low
[50] = S. cerevisiae deletion strains, locus YNL020C, strain ARK1, active compounds read low
[51] = S. cerevisiae deletion strains, locus YNL161W, strain CBK1, active compounds read low
[52] = S. cerevisiae deletion strains, locus YNL183C, strain NPR1, active compounds read low
[53] = S. cerevisiae deletion strains, locus YNL207W, strain RIO2, active compounds read low
[54] = S. cerevisiae deletion strains, locus YNL222W, strain SSU72, active compounds read low
[55] = S. cerevisiae deletion strains, locus YNL307C, strain MCK1 (second series), active compounds read low
[56] = S. cerevisiae deletion strains, locus YOL078W, strain AVO1, active compounds read low
[57] = S. cerevisiae deletion strains, locus YOL136C, strain PFK27, active compounds read low
[58] = S. cerevisiae deletion strains, locus YOR061W, strain CKA2, active compounds read low
[59] = S. cerevisiae deletion strains, locus YOR119C, strain RIO1, active compounds read low
[60] = S. cerevisiae deletion strains, locus YOR231W, strain MKK1, active compounds read low
[61] = S. cerevisiae deletion strains, locus YOR329C, strain SCD5, active compounds read low
[62] = S. cerevisiae deletion strains, locus YPL031C, strain PHO85, active compounds read low
[63] = S. cerevisiae deletion strains, locus YPL153C, strain RAD53, active compounds read low
[64] = S. cerevisiae deletion strains, locus YPL204W, strain HRR25, active compounds read low
[65] = S. cerevisiae deletion strains, locus YPL209C, strain IPL1, active compounds read low
[66] = S. cerevisiae deletion strains, locus YPL256C, strain CLN2, active compounds read low
[67] = S. cerevisiae deletion strains, locus YPR025C, strain CCL1, active compounds read low
[68] = S. cerevisiae deletion strains, locus YPR106W, strain ISR1, active compounds read low
[69] = S. cerevisiae deletion strains, locus YPR111W, strain DBF20, active compounds read low
[70] = S. cerevisiae deletion strains, strain NNK1, active compounds read low
[71] = S. cerevisiae deletion strains, strain TSCII, active compounds read low

Measured: normalized growth

O=C(SCc1c(Cl)cccc1Cl)c1ccc([N+](=O)[O-])o1
active: [11] 0.456 | [15] 0.295 | [16] 0.422 | [17] 0.553 | [21] 0.612 | [23] 0.324 | [24] 0.502 | [25] 0.221 | [26] 0.179 | [27] 0.334 | [28] 0.332 | [29] 0.0602 | [33] 0.477 | [35] 0.351 | [36] 0.425 | [37] 0.65 | [38] 0.652 | [39] 0.571 | [41] 0.438 | [42] 0.4 | [43] 0.499 | [44] 0.201 | [45] 0.547 | [47] 0.677 | [50] 0.48 | [52] 0.438 | [55] 0.247 | [57] 0.406 | [58] 0.633 | [59] 0.445 | [60] 0.578 | [62] 0.396 | [63] 0.614 | [64] 0.371 | [66] 0.232
inactive: [1] 0.954 | [2] 0.96 | [3] 0.968 | [4] 0.969 | [5] 0.964 | [6] 0.967 | [7] 0.969 | [8] 0.978 | [9] 0.961 | [10] 0.967 | [12] 0.967 | [13] 0.95 | [14] 0.959 | [18] 0.955 | [19] 0.951 | [20] 0.962 | [22] 0.962 | [30] 0.972 | [31] 0.624 | [32] 0.868 | [34] 0.965 | [40] 0.954 | [46] 0.942 | [48] 0.968 | [49] 0.976 | [51] 0.965 | [53] 0.947 | [54] 0.971 | [56] 0.963 | [61] 0.964 | [65] 0.976 | [67] 0.959 | [68] 0.985 | [69] 0.978 | [70] 0.959 | [71] 0.939

O=C(N/N=C\c1ccc([N+](=O)[O-])o1)c1ccc(O)cc1
inactive: [26] 0.924 | [27] 0.936 | [31] 0.907 | [36] 0.883 | [42] 0.872 | [52] 0.869 | [60] 0.91 | [66] 0.956

O=C(NNc1c(Cl)cccc1Cl)c1ccc([N+](=O)[O-])o1
active: [26] 0.698 | [42] 0.777 | [66] 0.811
inactive: [1] 0.956 | [2] 0.967 | [3] 0.957 | [4] 0.964 | [5] 0.945 | [6] 0.972 | [7] 0.941 | [8] 0.964 | [9] 0.949 | [10] 0.936 | [11] 0.895 | [12] 0.981 | [13] 0.959 | [14] 0.96 | [15] 0.873 | [16] 0.87 | [17] 0.916 | [18] 0.918 | [19] 0.948 | [20] 0.965 | [21] 0.89 | [22] 0.925 | [23] 0.883 | [24] 0.938 | [25] 0.874 | [27] 0.885 | [28] 0.916 | [29] 0.897 | [30] 0.96 | [31] 0.833 | [32] 0.899 | [33] 0.907 | [34] 0.956 | [35] 0.851 | [36] 0.848 | [37] 0.909 | [38] 0.886 | [39] 0.884 | [40] 0.956 | [41] 0.974 | [43] 0.906 | [44] 0.897 | [45] 0.884 | [46] 0.957 | [47] 0.937 | [48] 0.932 | [49] 0.973 | [50] 0.919 | [51] 0.966 | [52] 0.935 | [53] 0.953 | [54] 0.94 | [55] 0.887 | [56] 0.945 | [57] 0.886 | [58] 0.914 | [59] 0.917 | [60] 0.837 | [61] 0.967 | [62] 0.88 | [63] 0.875 | [64] 0.866 | [65] 0.964 | [67] 0.962 | [68] 0.96 | [69] 0.94 | [70] 0.965 | [71] 0.947

O=C(NC(=S)Nc1ccc(Cl)cc1)c1ccc([N+](=O)[O-])o1
inactive: S. cerevisiae deletion strains, locus YAL013W, strain DEP1, active compounds read low 0.958 | S. cerevisiae deletion strains, locus YBR229C, strain ROT2, active compounds read low 0.975 | [8] 1.03 | S. cerevisiae deletion strains, locus YDL134C, strain PPH21, active compounds read low 0.999 | S. cerevisiae deletion strains, locus YDR150W, strain NUM1, active compounds read low 0.964 | S. cerevisiae deletion strains, locus YEL061C, strain CIN8, active compounds read low 0.98 | S. cerevisiae deletion strains, locus YGR078C, strain PAC10, active compounds read low 0.963 | [26] 0.714 | S. cerevisiae deletion strains, locus YHR087W, strain rtc3, active compounds read low 0.955 | S. cerevisiae deletion strains, locus YJR043C, strain POL32, active compounds read low 0.985 | S. cerevisiae deletion strains, locus YJR075W, strain HOC1, active compounds read low 0.984 | S. cerevisiae deletion strains, locus YLR039C, strain RIC1, active compounds read low 0.899 | S. cerevisiae deletion strains, locus YLR058C, strain SHM2 (second series), active compounds read low 0.984 | S. cerevisiae deletion strains, locus YLR085C, strain ARP6, active compounds read low 0.892 | S. cerevisiae deletion strains, locus YLR262C, strain YPT6, active compounds read low 0.917 | S. cerevisiae deletion strains, locus YML094W, strain GIM5, active compounds read low 0.945 | S. cerevisiae deletion strains, locus YMR219W, strain ESC1, active compounds read low 0.978 | S. cerevisiae deletion strains, locus YMR263W, strain SAP30, active compounds read low 0.985 | S. cerevisiae deletion strains, locus YNL128W, strain TEP1, active compounds read low 0.979 | S. cerevisiae deletion strains, locus YNL153C, strain GIM3, active compounds read low 0.999 | S. cerevisiae deletion strains, locus YNL298W, strain CLA4 (second series), active compounds read low 0.912 | S. cerevisiae deletion strains, locus YNL322C, strain KRE1, active compounds read low 0.96 | S. cerevisiae deletion strains, locus YNR030W, strain Alg12, active compounds read low 0.956 | S. cerevisiae deletion strains, locus YOL006C, strain TOP1, active compounds read low 0.999 | S. cerevisiae deletion strains, locus YPL055C, strain LGE1, active compounds read low 0.937 | S. cerevisiae deletion strains, locus YPL241C, strain CIN2, active compounds read low 1.08 | S. cerevisiae strains, strain wild type, active compounds read low 0.981
active: S. cerevisiae deletion strains, locus YPR135W, strain CTF4, active compounds read low 0.577
